The whole screen tested about 2,000 compounds, of which fewer than 10 were called active. These entries were drawn from the full list. A number with no mark means an inactive call.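 The calls were made as follows: active = growth inhibition of at least 75% in every replicate, which also brings the mean inhibition to 75% or more; inconclusive = mean inhibition 75% or more but some replicate under 75%; inactive = the rest.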
Assay: reduced viability of yeast carrying PfHsp90 – S. cerevisiae, BacTiter-Glo luminescence, antimalarial PfHsp90 inhibitor project, primary screen (AID 504594);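 also: 0% = DMSO neutral control wells and 100% = 20 µM radicicol control wells; higher value means stronger growth inhibition because the sign is flipped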
Settings: S. cerevisiae expressing PfHsp90, BacTiter-Glo growth, 48 h; at 9.4 µM; stronger effect = higher value

Compound	growth inhibition
O=S(=O)(c1ccc(F)cc1)N1CCCCC1c1cccnc1 (stereo not given)	-1.69%
Clc1ccc(CSC(Cn2ccnc2)c2ccc(Cl)cc2Cl)cc1 (stereo not given)	95% (active)
COc1cc2c3cc1Oc1cc(ccc1O)C[C@@H]1c4c(cc(OC)c(O)c4Oc4ccc(cc4)C[C@H]3N(C)CC2)CCN1C	-1.85%
O=C1NC(=O)C2(Cc3ccccc3N3CCCC32)C(=O)N1c1ccc(Cl)cc1 (stereo not given)	-0.293%
C[N+]1(C)CCN(c2ccccc2)CC1	4.14%
Cn1c(O)c(C=NCCc2c[nH]c3ccccc23)c(=O)n(C)c1=O	-4.75%
CC(C)(C)C(O)C(Oc1ccc(Cl)cc1)n1cncn1 (stereo not given)	96.5% (active)
CN1CCN(C(=O)OC2c3nccnc3C(=O)N2c2ccc(Cl)cn2)CC1 (stereo not given)	6.28%
CCOc1ccc(N2C(=O)NC(=O)/C(=C\c3cc(OC)c(OC)cc3[N+](=O)[O-])C2=O)cc1	-0.939%
c1ccc(Cn2ccnc2)cc1	-14.6%

— PubChem BioAssay AID504594 (Broad Institute, 2011)
